# Measurements from PubChem BioAssay AID932 (The Scripps Research Institute Molecular Screening Center, 2007).
# Among all 200,000 compounds or so, about 5,100 (2.5%) were called active. Many of the other results were omitted from the sample, so actives are more common in it than they were. Unmarked numbers belong to inactive results.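 How the source made its calls: active means activation above the screen-wide mean activation plus 3 SD (cut at about 130% in these data); inactive means the rest.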
# Assay: potentiators of IFN-gamma driven STAT1 reporter – cell-based, HTS, luciferase reporter, primary screen (AID 932);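 further: raw ratio to IFN-gamma control signal so 100% means no change and 0% no light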
# Settings: NIH 3T3 STAT1-luciferase reporter, luminescence, at 5.5 µM, hits give high values, 100% = IFN-gamma alone, no compound
row,Compound,activation (% of control)
1,CN1CCN(C(=O)COc2ccc(C(C)(C)C)cc2Br)CC1,97%
2,O=C(Nc1cccc(OC(=O)N2CCCCC2)c1)N1CCOCC1,101%
3,CC(C)(C)c1ccc(OC(=O)N2CCCCC2)cc1,146% (active)
4,CCOC(=O)C1CN(C)CCC1=O (stereo not given),96.3%
5,Cc1ccccc1N1C(=O)NC(=O)/C(=C\c2cc(C)n(C)c2C)C1=O,92.7%
